Experimental data: the supplement of paper PMC3334620
Whole data set: some 33,000 sequences, median “E-score (-0.5 to 0.5)” near -0.016, cut for the highest 2% near 0.32. This excerpt belongs to a sample that is enriched for the highest values.

What follows are sequences tested against T1, Stp1 (UniProt B3LFK1) (assay: PBM E-score (8-mer binding enrichment) (E-score (-0.5 to 0.5)); higher = stronger / more preferred TF binding). Details: protein concentration: 200 nM; construct: GST-full length.
T1 sequence: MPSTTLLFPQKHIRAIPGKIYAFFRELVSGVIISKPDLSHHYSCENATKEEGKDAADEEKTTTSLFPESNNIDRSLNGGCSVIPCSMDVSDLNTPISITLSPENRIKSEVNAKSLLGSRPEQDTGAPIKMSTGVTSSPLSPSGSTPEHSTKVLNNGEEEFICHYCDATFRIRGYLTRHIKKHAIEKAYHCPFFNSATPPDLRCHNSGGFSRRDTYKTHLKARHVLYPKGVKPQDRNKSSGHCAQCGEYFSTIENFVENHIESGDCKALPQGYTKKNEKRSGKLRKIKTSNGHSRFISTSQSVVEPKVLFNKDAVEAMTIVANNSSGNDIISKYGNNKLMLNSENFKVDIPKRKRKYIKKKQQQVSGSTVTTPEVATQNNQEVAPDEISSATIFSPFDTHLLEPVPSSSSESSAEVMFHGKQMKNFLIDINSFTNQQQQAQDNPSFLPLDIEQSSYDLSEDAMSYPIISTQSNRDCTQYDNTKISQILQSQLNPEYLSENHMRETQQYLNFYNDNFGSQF
Experimental: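 Universal 'all 10-mer' protein binding microarrays (Agilent AMADID 015681) probed with GST-tagged S. cerevisiae TFs (full-length or DBD) made by in vitro transcription/translation (PURExpress), about 100-200 nM. Bound TF was detected with fluorescent anti-GST. Each ungapped 8-mer (which stands for itself and its reverse complement) is scored by the PBM enrichment score (E-score), a modified Wilcoxon-Mann-Whitney statistic from -0.5 to +0.5, computed with the Universal PBM Analysis Suite. Scale: above 0.35 generally sequence-specific binding.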

Sequence | PBM E-score
CTGCGGCC | 0.214
GAGGCGAC | 0.155
ACAGAGAA | -0.0516
GCCATACC | -0.0417
AGGGCAAT | 0.156
ACGCTAAG | 0.00258
AGGCGCTC | 0.137
AGTTCTAA | -0.0232
CAGTGCCC | 0.108
ACGCCGTG | 0.485
TATCTCCA | 0.103
CGGCGACG | 0.349
ACCGACGA | -0.0695
CGGCGATC | 0.373
CGCGTCCG | -0.0671
CGCAGTAA | 0.0664
ATCTCACG | 0.015
ACGAGGGA | -0.0556
ACCTTGTA | 0.0137
CGCCTTGA | 0.0844
AACCGTAC | -0.0138
CAGCCACA | 0.161

Sequence | PBM E-score
AGTAACGC | 0.192
CCACCCAC | 0.0467
AAGCCGGA | 0.0672
ACGGGGAT | -0.0326
GAGCCGCC | 0.319
GCAACAGC | 0.0755
CACGGTAG | -0.0367
ACCGTAAA | 0.0391
ATAGGCGA | -0.0945
ACCGTAGC | -0.138
ACAAACGC | 0.252
CAGGGCAA | 0.0617
ACACAAGT | 0.00705
AGTGTGGC | 0.068
AGTCGCGC | 0.0334
CTATATAG | -0.0268
AGCTCATC | -0.307
AACGGCGT | 0.448
TGCGGCCA | 0.233
CCACGCCG | 0.34
AAGAGCCG | 0.336
CTGGCGCA | -0.0136

Sequence | PBM E-score
GACGCGGA | 0.136
CACGGCTC | 0.469
ACGGTTAA | 0.0599
CCACGGAG | 0.159
GTCCTGTA | -0.121
GCAAGCTA | -0.0537
ACAGGGCT | -0.0531
ATGCGGCA | 0.467
ATTTGCCA | -0.0687
AGACACAA | 0.154
CGGCAATA | 0.352
AGGCACCG | 0.272
GTACGGGA | 0.0383
CATGTGGC | 0.32
CTGCACGC | -0.0205
CATATTCC | -0.14
AGGCCGTG | 0.307
GGGCCGTA | 0.369
GATGCGGC | 0.47
AATAACTG | 0.0806
AACTAACC | 0.117
ATTTGGTA | 0.144

Sequence | PBM E-score
AACTGGAT | 0.0626
AAGCGGAT | -0.0611
AGCAGGCA | -0.0398
GCAGAAAC | 0.234
CGGCACGC | 0.437
GTAGCTGA | -0.154
AACGAGTT | -0.18
ACGTGGCA | 0.152
ATGAGGCA | 0.332
GAGACGGA | 0.065
GCGCACGC | -0.0354
CCCCAGTC | -0.324
ATAAGCCG | 0.0578
ATTACGGC | 0.341
CCCCGCCG | 0.0774
TAAGTCGA | -0.123
ATGCCATA | 0.117
AGCCCGCC | -0.0384
GCGTGCCA | 0.206
ATGACTTC | 0.00281
